From PubChem BioAssay (Tox21)
Inconclusive results are not listed. The source made the active and inactive calls. Unless noted, calls come from the whole dose curve.

Legend:
[1] = Nuclear factor erythroid 2-related factor 2/antioxidant responsive element (Nrf2/ARE) small molecule agonists: qHTS cell viability counter screen in human keratinocytes (AID 1919968; active = well fitted curve in the direction sought with a large enough effect in the repeat runs; an effect the other way counts as inactive or inconclusive; note: nearly all actives have a fitted effect of over 55% in size)
In short: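 After a 5 h attachment period, ARE-reporter keratinocytes were dosed with compounds in DMSO and then cultured 23 h at 37 C. Cell viability came from CellTiter-Fluor signal read after a further 1 h.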

[2] = Nuclear factor erythroid 2-related factor 2/antioxidant responsive element (Nrf2/ARE) small molecule agonists: luciferase reporter gene qHTS assay in human keratinocytes (AID 1919969); note: nearly all actives have a fitted effect of over 35% in size
[3] = biological target: Gonadotropin-releasing hormone receptor (Homo sapiens) (UniProt P30968); assay: Human gonadotropin-releasing hormone receptor (GnRHR) small molecule agonists, calcium flux assay in GnRHR-HEK293 cells (AID 1920063); note: nearly all actives have a fitted effect of over 35% in size
In short: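 We seeded human GnRHR-expressing HEK293 cells for 18 hours, loaded them with calcium dye for an hour at 37 C, added test compounds, and recorded fluorescence intensity kinetically for three minutes.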

[4] = biological target: KiSS-1 receptor (Homo sapiens) (UniProt Q969F8); assay: Human kisspeptin (KISS1R) small molecule agonists, calcium flux assay in KISS1R-HEK293 cells (AID 1920064; active = well fitted curve in the direction sought with a large enough effect in the repeat runs; an effect the other way counts as inactive or inconclusive)
In short: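 Kinetic calcium assay, 1 s sampling over 3 min at Ex/Em 480/540, in HEK293 cells engineered with human KISS1R; compounds delivered in DMSO after 1 h dye loading.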

[5] = G protein-coupled receptor (GPCR) small molecule agonists, calcium flux assay: HEK293 wild type cell line counter screen (AID 1920065)
In short: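 Calcium-sensitive dye, loaded 1 h at 37 C into cells cultured 18 h, reports compound-evoked calcium release as fluorescence (Ex/Em 480/540), measured over 3 min. Agonist mode; 15-point titrations, triplicate.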

[6] = p53 small molecule agonists, cell-based qHTS assay with human liver microsomes (AID 1963577);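 note: p53 response element beta-lactamase reporter cells with liver microsomes plus NADPH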
In short: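 With metabolic activation: human liver microsomes (0.5 mg/mL final) plus NADPH (0.5 mg/mL final) added alongside compounds to p53RE-bla cells; 16 h 37 C exposure; beta-lactamase read by LiveBLAzer fluorescence.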

[7] = p53 small molecule agonists, cell-based qHTS assay with rat liver microsomes (AID 1963578)
In short: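 Metabolic activation by rat liver microsomes and NADPH, each 0.5 mg/mL final, added right after compounds to p53RE-bla reporter cells (4,000/well, plated 5 h earlier). 16 h at 37 C, then LiveBLAzer substrate for 2 h at room temperature in the dark; fluorescence read-out.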

[8] = p53 small molecule agonists, cell-based qHTS assay with human liver microsomes: qHTS cell viability counter screen (AID 1963579); note: nearly all actives have a fitted effect of over 45% in size
In short: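 Metabolic activation used human liver microsomes and NADPH, both 0.5 mg/mL final, over 16 hours at 37 C on p53RE-bla cells (4,000/well). Cytotoxicity measured by CellTiter-Glo luminescence, 30 min at room temperature.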

[9] = p53 small molecule agonists, cell-based qHTS assay with rat liver microsomes: qHTS cell viability counter screen (AID 1963580); note: nearly all actives have a fitted effect of over 45% in size
In short: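 In HCT-116 cells carrying a p53 response element-bla reporter, compounds were metabolically activated in situ by rat liver microsomes with NADPH over 16 h. Cell ATP content then served as the cytotoxicity measure.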

[10] = p53 small molecule agonists, cell-based qHTS assay: qHTS cell viability counter screen (AID 1963581); note: nearly all actives have a fitted effect of over 45% in size
In short: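 Following 5 h attachment, HCT-116 p53RE-bla cells took up compound for 16 h at 37 C; the reporter was read with B/G FRET substrate (2 h RT), and viability then via CellTiter-Glo ATP luminescence.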

[11] = p53 small molecule agonists, cell-based qHTS assay (AID 1963582; active = well fitted activation curve with a large enough effect in the signal ratio in the repeat runs, not every such curve was filed as active; the % refers to the signal ratio)
In short: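 In this cell-based concentration-response screen, a p53 response element drives beta-lactamase; cells received DMSO-borne compounds after 5 h culture and were incubated a further 16 h before FRET substrate development.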

[12] = biological target: 5-hydroxytryptamine receptor 2A (Homo sapiens) (UniProt P28223); assay: 5-hydroxytryptamine receptor 2A (HTR2A) small molecule antagonists, cell-based qHTS assay (AID 1963586); note: nearly all actives have a fitted effect of over 45% in size
In short: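 Antagonist-mode intracellular calcium assay: DOI (4 nM) added after 5 min compound pre-incubation at room temperature to dye-loaded HTR2A-CHO cells. Fluorescence followed for 3 min, sampled every second.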

[13] = biological target: 5-hydroxytryptamine receptor 2A (Homo sapiens) (UniProt P28223); assay: 5-hydroxytryptamine receptor 2A (HTR2A) small molecule agonists, cell-based qHTS assay (AID 1963587); note: nearly all actives have a fitted effect of over 30% in size
In short: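 HTR2A-CHO cells, plated 18 h at 37 C/5% CO2, dye-loaded 1 h at 37 C; compounds in DMSO added by pin tool (agonist mode). Intracellular calcium flux read as kinetic fluorescence on FDSS over 2 min at 1 s intervals.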

[14] = biological target: Muscarinic acetylcholine receptor M1 (Homo sapiens) (UniProt P11229); assay: Cholinergic receptor muscarinic 1 (CHRM1) small molecule agonists, cell-based qHTS assay (AID 1963589); note: nearly all actives have a fitted effect of over 35% in size
In short: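 Measures agonist-induced intracellular calcium rise. Stable human CHRM1 CHO line, 1 h dye load at 37 C, compounds from DMSO, kinetic fluorescence read.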

[15] = cAMP Responsive Elements (CRE) small molecule agonists, cell-based qHTS assay (AID 1963590)
In short: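 A CRE-responsive beta-lactamase reporter in HEK 293T cells was used. Treatment ran 3 h at 37 C; detection used LiveBLAzer B/G FRET substrate for 2 h at room temperature.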

[16] = cAMP Responsive Elements (CRE) small molecule antagonists, cell-based qHTS assay (AID 1963591; active = well fitted inhibition curve with a large enough effect in the signal ratio in the repeat runs, not every such curve was filed as active; the % refers to the signal ratio)
In short: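 HEK293T cells carrying a CRE-driven beta-lactamase reporter receive compound and NKH477 (0.25 uM final) for 3 h. Fluorescence from LiveBLAzer B/G FRET substrate is read after 2 h at room temperature.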

[17] = biological target: Beta-2 adrenergic receptor (Homo sapiens) (UniProt P07550); assay: Adrenergic beta2 receptor (ADRB2) small molecule antagonists, cell-based qHTS assay (AID 1963592); note: series mostly up to about 92 µM; nearly all actives have a fitted effect of over 50% in size
In short: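 Cells (CHO, stable ADRB2 overexpression) incubated 18-20hr at 37C; compounds added from DMSO; agonist mix (1nM isoproterenol, 100uM IBMX, 25uM Ro-20-1724) added; 0.5hr RT; d2-cAMP and anti-cAMP-cryptate added; 1hr RT; 665/615 nm read.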

[18] = biological target: D(2) dopamine receptor (Homo sapiens) (UniProt P14416); assay: Dopamine D2 receptor (DRD2) small molecule agonists, cell-based qHTS assay (AID 1963594); note: nearly all actives have a fitted effect of over 35% in size
In short: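 HEK293 cells stably expressing DRD2 were cultured 24 h at 37 C, then given Ro20-1724 (0.1 mM final) and compounds for 10 min at room temperature. NKH477 (200nM) was then added for 30 min. cAMP was read by HTRF.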

[19] = biological target: D(2) dopamine receptor (Homo sapiens) (UniProt P14416); assay: Dopamine D2 receptor (DRD2) small molecule antagonists, cell-based qHTS assay (AID 1963595; active = well fitted inhibition curve with a large enough effect in the signal ratio in the repeat runs, with a control signal flat; the % refers to the signal ratio)
In short: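 HEK293 cells stably expressing DRD2 were preincubated with 0.1 mM Ro20-1724, then with compound for 10 min at room temperature. Cells were stimulated with 200 nM NKH477 plus 12 nM quinpirole for 30 min, and cAMP was read by HTRF.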
% is set by controls: 0 for no effect and ±100 for the full control effect.

Chain of Muscarinic acetylcholine receptor M1 (Homo sapiens) (P11229 whole entry, looked up): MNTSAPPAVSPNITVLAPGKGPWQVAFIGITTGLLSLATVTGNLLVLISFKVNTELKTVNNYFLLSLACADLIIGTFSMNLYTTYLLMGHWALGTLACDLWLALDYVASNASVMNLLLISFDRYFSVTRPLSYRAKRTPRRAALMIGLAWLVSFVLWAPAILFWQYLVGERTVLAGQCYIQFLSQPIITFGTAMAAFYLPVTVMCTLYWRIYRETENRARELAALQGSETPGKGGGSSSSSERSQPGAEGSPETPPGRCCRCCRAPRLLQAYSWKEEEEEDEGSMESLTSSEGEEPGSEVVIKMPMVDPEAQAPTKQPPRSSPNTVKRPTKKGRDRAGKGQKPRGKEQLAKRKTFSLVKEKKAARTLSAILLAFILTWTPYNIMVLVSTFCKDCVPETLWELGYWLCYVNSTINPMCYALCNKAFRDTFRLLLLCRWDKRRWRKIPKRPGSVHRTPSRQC
Chain of Beta-2 adrenergic receptor (Homo sapiens) (P07550 whole entry, looked up): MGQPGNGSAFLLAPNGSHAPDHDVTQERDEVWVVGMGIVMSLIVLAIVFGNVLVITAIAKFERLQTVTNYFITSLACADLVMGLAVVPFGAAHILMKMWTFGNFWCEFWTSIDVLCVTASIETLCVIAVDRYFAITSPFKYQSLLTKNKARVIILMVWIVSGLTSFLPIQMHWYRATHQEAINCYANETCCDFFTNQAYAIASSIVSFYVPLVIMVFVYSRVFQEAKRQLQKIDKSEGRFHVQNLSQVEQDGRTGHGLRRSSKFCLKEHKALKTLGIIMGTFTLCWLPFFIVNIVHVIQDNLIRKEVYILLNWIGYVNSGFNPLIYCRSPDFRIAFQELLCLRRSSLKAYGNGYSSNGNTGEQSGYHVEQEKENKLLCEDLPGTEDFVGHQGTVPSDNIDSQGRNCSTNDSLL
Chain of KiSS-1 receptor (Homo sapiens) (Q969F8 whole entry, looked up): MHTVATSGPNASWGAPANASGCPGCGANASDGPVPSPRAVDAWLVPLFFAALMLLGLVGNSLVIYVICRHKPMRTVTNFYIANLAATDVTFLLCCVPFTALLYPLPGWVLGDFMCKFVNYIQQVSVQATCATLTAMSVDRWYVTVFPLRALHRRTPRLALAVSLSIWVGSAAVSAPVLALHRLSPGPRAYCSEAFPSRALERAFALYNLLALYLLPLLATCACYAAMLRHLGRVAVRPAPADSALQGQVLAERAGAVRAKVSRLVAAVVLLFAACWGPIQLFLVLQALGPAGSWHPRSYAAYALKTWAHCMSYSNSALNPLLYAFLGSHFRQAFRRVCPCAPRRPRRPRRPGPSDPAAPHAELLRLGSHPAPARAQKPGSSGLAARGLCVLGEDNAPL
Chain of D(2) dopamine receptor (Homo sapiens) (P14416 whole entry, looked up): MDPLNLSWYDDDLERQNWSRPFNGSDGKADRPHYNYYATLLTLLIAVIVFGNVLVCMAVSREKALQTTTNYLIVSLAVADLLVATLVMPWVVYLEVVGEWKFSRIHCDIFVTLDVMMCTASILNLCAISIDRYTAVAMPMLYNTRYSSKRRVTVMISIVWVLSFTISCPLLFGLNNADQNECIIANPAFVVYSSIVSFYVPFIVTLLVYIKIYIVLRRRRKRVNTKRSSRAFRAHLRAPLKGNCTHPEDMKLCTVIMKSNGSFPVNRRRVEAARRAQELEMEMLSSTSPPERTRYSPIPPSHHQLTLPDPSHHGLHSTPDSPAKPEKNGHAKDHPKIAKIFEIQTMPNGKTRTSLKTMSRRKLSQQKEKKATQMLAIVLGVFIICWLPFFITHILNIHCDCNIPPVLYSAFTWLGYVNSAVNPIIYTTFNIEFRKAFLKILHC
Chain of 5-hydroxytryptamine receptor 2A (Homo sapiens) (P28223 whole entry, looked up): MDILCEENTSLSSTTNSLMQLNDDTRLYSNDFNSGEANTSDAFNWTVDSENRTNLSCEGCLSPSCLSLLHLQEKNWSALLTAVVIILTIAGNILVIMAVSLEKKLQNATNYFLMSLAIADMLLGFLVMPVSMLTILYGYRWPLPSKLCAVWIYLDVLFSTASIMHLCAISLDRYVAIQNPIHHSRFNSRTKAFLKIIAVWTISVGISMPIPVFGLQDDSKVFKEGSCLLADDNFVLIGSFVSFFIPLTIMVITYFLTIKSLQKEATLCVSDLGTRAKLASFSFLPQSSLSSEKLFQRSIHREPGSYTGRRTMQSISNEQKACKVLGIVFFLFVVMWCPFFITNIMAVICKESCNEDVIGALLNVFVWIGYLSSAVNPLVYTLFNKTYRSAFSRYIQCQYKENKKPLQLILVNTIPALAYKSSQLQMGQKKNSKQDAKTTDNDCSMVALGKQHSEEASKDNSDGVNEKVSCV
Chain of Gonadotropin-releasing hormone receptor (Homo sapiens) (P30968 whole entry, looked up): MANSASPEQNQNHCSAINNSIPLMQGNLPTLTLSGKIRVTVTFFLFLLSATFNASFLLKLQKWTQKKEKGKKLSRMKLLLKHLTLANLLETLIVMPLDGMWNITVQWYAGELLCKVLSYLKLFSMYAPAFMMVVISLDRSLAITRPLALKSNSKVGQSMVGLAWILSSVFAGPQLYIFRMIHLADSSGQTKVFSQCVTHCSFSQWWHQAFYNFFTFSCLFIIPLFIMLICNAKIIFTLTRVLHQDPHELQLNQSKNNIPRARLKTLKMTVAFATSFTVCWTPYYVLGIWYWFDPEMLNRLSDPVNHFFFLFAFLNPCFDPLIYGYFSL

O=S(=O)(O)c1cccc2c(S(=O)(=O)O)cccc12
inactive: Potency [1] | Potency [2] | Potency [3] | Potency [4] | Potency [5] | Potency [6] | Potency [7] | Potency [8] | Potency [9] | Potency [10] | Potency [11] | Potency [12] | Potency [13] | Potency [14] | Potency [15] | Potency [16] | Potency [17] | Potency [18] | Potency [19]

O=S(=O)(O)c1cccc(S(=O)(=O)O)c1
inactive: Potency [1] | Potency [2] | Potency [3] | Potency [4] | Potency [5] | Potency [6] | Potency [7] | Potency [8] | Potency [9] | Potency [10] | Potency [11] | Potency [12] | Potency [13] | Potency [14] | Potency [16] | Potency [17] | Potency [18] | Potency [19]

C1C[C@@H]2[C@H]3CC[C@H](C3)[C@@H]2C1
inactive: Potency [1] | Potency [2] | Potency [3] | Potency [4] | Potency [5] | Potency [6] | Potency [7] | Potency [8] | Potency [9] | Potency [10] | Potency [11] | Potency [12] | Potency [13] | Potency [14] | Potency [15] | Potency [16] | Potency [17] | Potency [18]

OCCCCCCCl
inactive: Potency [1] | Potency [2] | Potency [3] | Potency [4] | Potency [5] | Potency [6] | Potency [7] | Potency [8] | Potency [9] | Potency [10] | Potency [11] | Potency [12] | Potency [13] | Potency [14] | Potency [15] | Potency [16] | Potency [17] | Potency [18] | Potency [19]

CC1=C(C=O)C(C)(C)CC=C1
inactive: Potency [1] | Potency [2] | Potency [3] | Potency [4] | Potency [5] | Potency [6] | Potency [7] | Potency [8] | Potency [9] | Potency [10] | Potency [11] | Potency [12] | Potency [13] | Potency [14] | Potency [15] | Potency [16] | Potency [17] | Potency [18] | Potency [19]

CSc1cnccn1
inactive: Potency [1] | Potency [2] | Potency [3] | Potency [4] | Potency [5] | Potency [6] | Potency [7] | Potency [8] | Potency [9] | Potency [10] | Potency [11] | Potency [12] | Potency [13] | Potency [14] | Potency [15] | Potency [16] | Potency [17] | Potency [18] | Potency [19]

C[C@@H]1NC(=O)[C@@H](N)CNC(=O)[C@H](C2CCNC(N)=N2)NC(=O)/C(=C/NC(N)=O)NC(=O)[C@H](CNC(=O)C[C@@H](N)CCCN)NC1=O (stereo partly specified)
inactive: activity change, negative = cytotoxicity [1] -0.202% [at 0.349 µM] | activity, positive = activation [2] -0.551% [at 0.349 µM] | activity change [3] -0.0026% [at 0.217 µM, active compounds read high] | activation [4] 4.86% [at 0.29 µM] | activation [5] -0.973% [at 0.217 µM] | activation [6] -0.0566% [at 0.249 µM] | activation [7] 0.811% [at 0.249 µM] | activity change, negative = cytotoxicity [8] 0.952% [at 0.249 µM] | activity change, negative = cytotoxicity [9] -3.72% [at 0.249 µM] | activity change, negative = cytotoxicity [10] -17.8% [at 0.249 µM] | activation [11] 5.76% [at 0.249 µM] | activity, negative = inhibition [12] 39.2% [at 0.233 µM] | activation [13] -0.558% [at 0.292 µM] | activation [14] -0.0449% [at 0.29 µM] | activation [15] -0.384% [at 0.349 µM] | activity change, negative = inhibition [16] 0.0328% [at 0.349 µM] | activity change, negative = inhibition [17] 6.03% [at 0.349 µM] | activation [18] -0.993% [at 0.349 µM] | activity change, negative = inhibition [19] -5.12% [at 0.348 µM]
